Vif imaging: HIV Vif self-association inhibitors, primary screen, imaging, HEK293T, single point; HEK293T cells, Vif self-association by quenched fluorescence, 24 h; inhibition, % at 7.49 µM; hit rate 0.35% among 340,000; AID 602346, 2012; in the data active means inhibition above about 50%, passing the limit was not always enough; inconclusive means no clear call, values can overlap the other calls; inactive means below about 31%
esBAF inh: Bmi1 luciferase reporter increase in mESCs, primary screen, esBAF inhibitor project, mouse ES cells, Bmi1 luciferase knock-in, single point | 24 h; 100% = twice the neutral-well signal | reporter increase, % at 12.5 µM | hit rate 2% among 350,000 | AID 602393, 2012; in the data active means activation above about 40%; inconclusive means no clear call, values can overlap the other calls;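 further: 0% = median of the plate's neutral control wells and 100% = double that signal; a rise in the Bmi1 reporter signal indicates esBAF inhibition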
N-glyco inh: increase of ERlucT glycosylation luciferase signal, primary screen, N-linked glycosylation inhibitor project, D54 ERlucT cells, luminescence, set 2 | D54 ERlucT glycosylation luciferase reporter, 24 h; percent of 100 nM tunicamycin response | hit rate 0.23% among 360,000 | AID 588692, 2011 | reporter increase, % at 12.5 µM;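 active means mean luciferase reporter signal, scaled so untreated is 0 and the glycosylation-blocking control 100, at or above a set limit in every replicate; inconclusive means mean reaches the limit but not every replicate does; inactive means mean below the limit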;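 further: luciferase carries N-glycosylation sites so blocking glycosylation raises the light; 0% = median of neutral control wells and 100% = median of 100 nM tunicamycin wells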
Wnt act: Wnt/beta-catenin pathway activators, primary screen, cell-based, plate reader, single point. hit rate 1.2% among 300,000. activation, % at 9.35 µM. Wnt/beta-catenin reporter cell assay, activator; in the data active means activation above about 30%, passing the limit was not always enough; inconclusive means no clear call, values can overlap the other calls;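 further: 0% = neutral control wells and 100% = positive control wells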
MITF TRPM1 HTS: activators of MITF-driven TRPM1 promoter reporter, primary screen, cell-based, SK-MEL-5, luciferase, single point; SK-MEL-5 TRPM1-promoter luciferase, 24 h; % of positive control, neutral wells = 0; activation, % at 12.5 µM; hit rate 0.75% among 300,000; AID 588334, 2011;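 active means mean activation of at least 80% with every replicate also reaching 80%; inconclusive means mean reaches 80% but some replicate falls short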;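 further: 0% = neutral control wells and 100% = parthenolide positive control wells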
PvdQ acylase: P. aeruginosa PvdQ acylase inhibitors, primary screen, biochemical, fluorescence, plate reader and imaging, single point; PvdQ acylase [Pseudomonas aeruginosa LESB58]; hit rate 0.063% among 340,000; purified PvdQ acylase; inhibition, % at 10 µM; AID 488965, 2010; in the data active means inhibition above about 30%, passing the limit was not always enough; inconclusive means no clear call, values can overlap the other calls;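 further: 0% = vehicle neutral wells and 100% = reference inhibitor wells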
* hit, by the source's call; u = inconclusive; x = no result given; + = active, no number. Compounds with a hit are over-represented: about 2.9% of the library has one in this group of screens.

SMILES	Vif imaging	esBAF inh	N-glyco inh	Wnt act	MITF TRPM1 HTS	PvdQ acylase
Cc1ccc(C)c(NC(=O)C2CC3CCC2C3)c1 (stereo not drawn)	21.1	25.7	-2.0	2.1	x	-4.6
COc1ccc(C#CC2=CC(=O)CC(C)(C)C2)cc1	-2.2	44.9*	-4.4	8.4	x	x
C[C@H](CO)N1C[C@H](C)[C@H](CN(C)S(=O)(=O)c2ccccc2)Oc2ccc(NC(=O)CCC(F)(F)F)cc2C1=O	x	1.4	x	x	x	x
CCOC(=O)c1ccc(N2Cc3ccccc3C2=NC(=O)c2cccs2)cc1	1.5	x	-2.4	21.0	112.4*	26.0
CSc1ccccc1C(=O)N1CCc2ccc(NC(=O)c3ccccn3)cc2C1	-21.2	45.7*	-10.3	-0.1	x	x
CCN(CC)CCN1C(=O)C(=O)/C(=C(/O)c2cnn(-c3ccccc3)c2C)C1c1ccc(C)o1 (stereo not drawn)	2.9	u	-0.5	x	x	-6.5
COc1ccc(NC(=O)Nc2ccc3c(c2)C(=O)N([C@H](C)CO)C[C@H](C)[C@H](CN(C)C(=O)Nc2cccc4ccccc24)OCCCC[C@@H](C)O3)cc1	x	-1.8	x	x	x	x
CCCCCOc1ccc(Br)cc1/C(C)=N/NC1=NCCN1	75.3*	-22.2	-6.9	-27.5	-68.9	-36.9
Cc1ccc(C(=O)Nc2ccc3c(c2)CCC3)cc1	1.9	-56.2	-16.1	-0.1	-19.3	0.0
O=C(NC1CCCCC1)c1cccc2c1C(=O)c1ccc(-c3ccc(OC(F)(F)F)cc3)cc1S2(=O)=O	1.9	-3.8	19.8	-4.6	-25.7	6.4
O=C(COC(=O)c1cc(S(=O)(=O)N2CCOCC2)ccc1F)c1ccc[nH]1	53.3*	x	2.6	-10.8	-0.4	-8.5
C[C@H](CO)N1C[C@H](C)[C@H](CN(C)C(=O)C2CC2)Oc2cc(C#C[C@@H](C)O)ccc2S1(=O)=O	x	-8.6	x	x	x	x
O=C(c1ccco1)N1CCn2c1nc1ccccc12	24.8	46.5*	1.4	x	x	-9.7
Cc1ccsc1/C=N\NC(=O)c1ccc2c(c1)OCO2	1.6	-1.7	-5.2	39.4*	x	-11.3
CC(C)c1ccc(-c2nn(-c3ccccc3)cc2C2C(C#N)=C(N)OC3=C2C(=O)CC(C)(C)C3)cc1 (stereo not drawn)	-17.0	51.7*	0.3	6.1	x	-14.0
COc1ccccc1NC(=O)N[C@@H]1CC[C@@H](CC(=O)NCc2ccc(Cl)c(Cl)c2)O[C@@H]1CO	x	11.3	x	x	x	x
C[C@@H]1CN([C@H](C)CO)C(=O)Cc2cc(N(C)C)ccc2O[C@H]1CN(C)Cc1ccc(-c2ccccc2)cc1	x	-0.9	x	x	x	x
COc1ccc(CN(C)C[C@@H]2Oc3ccc(NC(=O)CCCN(C)C)cc3C(=O)N([C@@H](C)CO)C[C@H]2C)cc1	x	1.6	x	x	x	x
C[C@H]1CN([C@@H](C)CO)C(=O)c2cccc(NC(=O)Nc3ccccc3)c2O[C@H]1CN(C)Cc1ccc(-c2ccccc2)cc1	x	-5.1	x	x	x	x
N#C/C(=C(/O)CCl)c1nc2ccccc2[nH]1	6.1	x	7.4	-0.3	-77.6	-2.0
C[C@@H]1CN([C@H](C)CO)C(=O)c2cc(NC(=O)Nc3ccccc3)ccc2O[C@@H](C)CCCCO[C@@H]1CN(C)C	x	-4.4	x	x	x	x
COC(=O)C(C)N1C(=O)S/C(=C/c2cc(C)n(C(C)C)c2C)C1=O (stereo not drawn)	-23.6	x	-7.1	38.4*	86.2*	-3.8
CCc1nnc2c3cnn(-c4ccccc4)c3ncn12	x	63.9*	0.8	u	99.0*	-8.0
CCN1c2ccccc2NC2C1C(C(C)=O)C(=O)N2c1ccc(Cl)cc1 (stereo not drawn)	+	3.6	-2.3	-0.7	-63.4	2.1
Cc1ccc(S(=O)(=O)N(C)C[C@H]2Oc3ccc(NS(=O)(=O)c4c(C)noc4C)cc3CC(=O)N([C@H](C)CO)C[C@H]2C)cc1	x	2.5	x	x	x	x
c1ccc(-c2noc(CN3CCN(c4ccccc4)CC3)n2)cc1	6.8	4.5	0.3	0.3	-5.7	-20.5
Cc1ccc(NC(=O)c2ccc([N+](=O)[O-])cc2)cc1S(=O)(=O)N(C)C	-9.9	49.5*	0.1	-0.6	17.3	2.2
C[C@@H]1CN([C@H](C)CO)C(=O)Cc2cc(NC(=O)C3CCCCC3)ccc2O[C@@H]1CN(C)Cc1ccc(Oc2ccccc2)cc1	x	-0.4	x	x	x	x
OCc1cccc(-c2csc(C(O)c3ccccc3)n2)c1 (stereo not drawn)	-0.5	40.9*	1.3	-1.2	x	x

Compound activity from PubChem.
